Results filed as inconclusive are left out. Active and inactive are the calls of the source. No rule for the calls is given here.

Consider one compound from PubChem BioAssay AID602447 (National Center for Advancing Translational Sciences (NCATS), 2012).

The target of this assay is Beta-2 adrenergic receptor (Homo sapiens) (UniProt P07550). In words: qHTS for antagonists of the Thyroid Stimulation Hormone Receptor: Hit Validation with Beta-2 Adrenergic Receptor. Conditions: B2AR-expressing cells, cAMP HTRF, antagonist counterscreen; active compounds read high. An excerpt: The thyroid-stimulating hormone receptor (TSHR) is a member of the 7 trans-membrane-spanning receptor (7TMR) family of cell surface receptors. TSHR-mediated hyperthyroidism is important in thyroid pathology. The development of small molecule antagonists of TSHR may lead to therapeutic approaches for TSHR-mediated hyperthyroidism caused by constitutively activating mutations or stimulating auto-antibodies associated with Graves' disease. Graves' disease is the leading cause of hyperthyroidism and is caused by autoantibodies that stimulate TSHR (TsAbs) causing thyroid growth and unregulated overproduction of thyroid hormones and existing treatments have liabilities (agranulocytosis). In addition, TSHRs are known to be expressed in multiple extrathyroidal tissues including bone, brain, kidney, testis, fat and cells of the immune system but the role of the TSHR in these tissues is not clear. Therefore, TSHR antagonists/inverse agonists could be used as probes of extrathyroidal TSHR function. Finally, TSHR inverse agonists, which are a subclass of antagonists that inhibit agonist-independent (or basal or constitutive) TSHR signaling, could be used to inhibit TSH-independent signaling in patients with recurrent or metastatic thyroid cancer who are receiving thyroid hormone to suppress TSH. […]
In general terms: In qHTS, concentration-response curves come from the screen itself.

Beta-2 adrenergic receptor (Homo sapiens), sequence (P07550 whole entry, looked up): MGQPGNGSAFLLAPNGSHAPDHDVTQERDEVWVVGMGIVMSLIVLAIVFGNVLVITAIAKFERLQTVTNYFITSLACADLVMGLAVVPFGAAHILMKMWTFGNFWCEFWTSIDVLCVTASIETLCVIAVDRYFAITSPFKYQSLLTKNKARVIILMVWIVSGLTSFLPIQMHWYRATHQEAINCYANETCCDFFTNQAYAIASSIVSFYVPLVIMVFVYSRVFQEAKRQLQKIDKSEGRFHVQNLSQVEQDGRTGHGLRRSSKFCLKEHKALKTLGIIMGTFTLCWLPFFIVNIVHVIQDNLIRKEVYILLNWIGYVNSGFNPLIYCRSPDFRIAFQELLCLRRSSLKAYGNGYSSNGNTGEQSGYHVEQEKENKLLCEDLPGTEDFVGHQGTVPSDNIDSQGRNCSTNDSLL

In the case of `N#CC(C#N)=NNc1ccc(-n2ccc(C(F)(F)F)n2)cc1`, the max inhibition is 91.9% (active).
